Assay outcomes as filed in PubChem.
Only some compounds are listed: those with a hit (about 6.8% of all), similar ones and a draw of the others.
NS3h inh CB = hepatitis C NS3 helicase inhibition, primary screen | NS3h Cy5-dT15 DNA binding, fluorescence polarization | inhibition, % at 100 µM | 16,000 compounds, 1.6% hits | AID 687043;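 active = inhibition above the average over every tested compound plus 3 SD, cut at about 40% in these data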
Cy5 interf NS3h = Cy5 fluorescence interference, HCV helicase counter-screen; Cy5-dT15 DNA with NS3h; actives lie on both sides; signal over control mean, under 1 quenches; fluorescence interference ratio at 100 µM; 16,000 compounds, 6% hits; AID 720488;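 active = compound fluorescence over control fluorescence at most 0.8, a quencher, or at least a set upper limit, an enhancer; inactive = ratio between 0.8 and the set upper limit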
NS3h confirm = confirmation of hepatitis C virus NS3 helicase inhibitors; shares compounds with NS3h inh CB; NS3h binding to Cy5-dT15 DNA, fluorescence polarization; inhibition, % at 100 µM; 240 compounds, 20% hits;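 active = percent inhibition of 50% or more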
SSB-DNA FP CB = counter-screen for HCV NS3 helicase inhibitors: E. coli SSB binding; shares compounds with NS3h inh CB; 240 compounds, 40% hits; E. coli SSB binding Cy5-dT15, fluorescence polarization; AID 720486; inhibition, % at 100 µM;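 active = inhibition of at least 50%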;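 note: displacers lower Cy5 polarization so higher inhibition means more SSB displaced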
Target sequence (P0AGE0 whole entry, looked up): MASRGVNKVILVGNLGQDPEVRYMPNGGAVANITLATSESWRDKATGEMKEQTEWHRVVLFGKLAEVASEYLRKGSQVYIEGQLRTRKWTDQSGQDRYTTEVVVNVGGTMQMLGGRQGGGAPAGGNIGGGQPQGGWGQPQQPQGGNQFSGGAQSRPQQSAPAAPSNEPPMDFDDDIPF
Cy5 SSB interf = enhances or quenches Cy5-DNA fluorescence with E. coli SSB. shares compounds with NS3h inh CB. Cy5-dT15/E. coli SSB fluorescence interference; actives lie on both sides. fluorescence interference ratio at 100 µM. 240 compounds, 8% hits;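 active = fluorescence interference ratio at or above 1.2, signal boosting, or at or below 0.8, signal quenching; inactive = ratio between 0.8 and 1.2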;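 note: ratio of compound well signal to mean negative control signal so 1 means no effect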
Cy5 interf conf = Cy5 fluorescence interference, confirmation counter-screen | shares compounds with NS3h inh CB | Cy5-dT15 DNA/NS3h fluorescence interference counterscreen | fluorescence interference ratio at 100 µM, hits read low | 240 compounds, 44% hits;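 active = fluorescence interference ratio at or below 0.8 quencher or at or above a set limitenhancer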;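 note: ratio of compound fluorescence to mean of negative controls so 1 means no interference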
An asterisk follows results filed as active; · = no result given.

SMILES | NS3h inh CB | Cy5 interf NS3h | NS3h confirm | SSB-DNA FP CB | Cy5 SSB interf | Cy5 interf conf
O=c1oc(-c2cccnc2)nc2ccccc12 | 3.1 | 0.998 | · | · | · | ·
CCOC(=O)c1c(-c2ccc(C)cc2)csc1NC(=O)C1CC1 | 7.8 | 1.03 | · | · | · | ·
O=C(O)Cc1c[nH]c2ccc(O)cc12 | 89.7* | 0.808 | 78.5* | 109.7* | 0.879 | 0.911
COc1ccc([N+](=O)[O-])cc1-c1ccc(/C=C2\C(=O)NC(=O)N(c3ccc(Cl)cc3)C2=O)o1 | 20.4 | 1.09 | · | · | · | ·
Cc1ccc(S(=O)(=O)n2cc(C=C3C(=O)NC(=S)NC3=O)c3ccccc32)cc1 | 61.3* | 0.815 | 20.3 | 81.8* | 0.859 | 0.849
COc1ccc(Br)cc1/C=C/C(=O)Nc1ccc(Cl)cc1 | 12.0 | 0.974 | · | · | · | ·
COC(=O)c1ccc(/C=C2\SC(N3CCN(C)CC3)=NC2=O)cc1 | -1.8 | 1.09 | · | · | · | ·
CCCc1cc(=O)oc2cc(OCC(=O)N(C)C)ccc12 | 7.3 | 1.12 | · | · | · | ·
O=C(CCN1CCC(c2ccccc2)C1)c1ccc2c(c1)OCCO2 (stereo not drawn) | 4.0 | 1.02 | · | · | · | ·
C=CCOc1ccccc1C=C1C(=O)NC(=S)NC1=O | 56.5* | 0.921 | 40.4 | 107.3* | 0.903 | 0.999
O=C(O)C(c1ccccc1)C(C(=O)O)c1ccccc1 (stereo not drawn) | 4.6 | 0.975 | · | · | · | ·
CCCc1cc(=O)n2[nH]c(-c3cccs3)cc2n1 | 26.3 | 1.04 | · | · | · | ·
COC(=O)c1c(C)oc2cc(Br)c(OCC(=O)C(C)(C)C)cc12 | 9.4 | 0.917 | · | · | · | ·
COc1cc(/C=C2\C(=O)NC(=O)N(c3cc(C)cc(C)c3)C2=O)cc(OC)c1O | 7.9 | 1.06 | · | · | · | ·
CCOC(=O)c1c(C)[nH]c(C=C2C(=O)C=Cc3ccccc32)c1O | -8.5 | 0.425* | · | · | · | ·
N#Cc1ccccc1OCC(=O)N/N=C\c1ccccc1 | 1.3 | 0.925 | · | · | · | ·
CCc1ccccc1NC(=O)c1cc2n(n1)C(C(F)(F)F)CC(c1ccccc1)N2 (stereo not drawn) | 6.4 | 1.04 | · | · | · | ·
O=C(Nc1ccc(Cl)c(Cl)c1)c1ccc2c(c1)OCCO2 | 39.1 | 1.1 | 41.5 | 46.6 | 0.948 | 0.859
COc1ccc(CSc2nnc(SCc3ccc(OC)c(F)c3)s2)cc1F | 6.9 | 1.08 | · | · | · | ·
O=C(/C=C/c1ccco1)Nc1ccc(Br)cn1 | -1.9 | 0.95 | · | · | · | ·
O=S1(=O)N=C(Nc2cccc(Cl)c2)c2ccccc21 | 2.2 | 0.962 | · | · | · | ·
O=C1c2cccc3cccc(c23)C(=O)N1/N=C\c1ccc(O)cc1 | 6.7 | 1.03 | · | · | · | ·
CCN(CC)c1ccc(C=Nc2ccc(S(N)(=O)=O)cc2)c(O)c1 | 8.6 | 1.02 | · | · | · | ·
Cc1cc(C)cc(N2C(=O)NC(=O)/C(=C\c3cc(Br)c(O)c([N+](=O)[O-])c3)C2=O)c1 | 35.5 | 0.985 | 27.7 | 52.7* | 0.946 | 0.991
CN(C)/C=C/C=C/C=C1\CCC/C(=C\C=C\N(C)C)C1=O | 55.2* | 0.913 | 40.4 | 109.7* | 0.86 | 0.959
SMILES | NS3h inh CB | Cy5 interf NS3h | NS3h confirm | SSB-DNA FP CB | Cy5 SSB interf | Cy5 interf conf
Cc1nc(C=C2C(=O)C=Cc3ccccc32)c(O)o1 | -1.9 | 1.06 | · | · | · | ·
COc1cc(N)ccc1-n1c(C)ccc1C | 68.0* | 0.703* | 7.6 | 22.3 | 0.688* | 0.614*
O=C(Nc1ccc(Cl)cc1)c1ccc2c(c1)OCCO2 | 27.0 | 1.13 | 61.6* | 75.7* | 1.05 | 0.962
COc1ccc(OC)c(N2C(=O)NC(=O)C(=Cc3cccs3)C2=O)c1 | 95.3* | 1.04 | 38.3 | 6.6 | 0.977 | 0.813
CCOC(=O)c1ccc(-c2ccc(/C=C3/C(=O)NC(=O)N(c4ccccc4)C3=O)o2)cc1 | 24.0 | 0.918 | · | · | · | ·
CC1C(c2ccc(N(C)C)cc2)NC(c2ccc(N(C)C)cc2)C(C)C1O (stereo not drawn) | 2.8 | 1.02 | · | · | · | ·
Cc1ccc(/C=C2\C(=O)NC(=S)N(c3ccc(Br)cc3)C2=O)o1 | 7.0 | 1.14 | · | · | · | ·
COc1ccccc1NC(=O)/C(=C/c1ccccc1)c1ccccc1 | 1.2 | 1.07 | · | · | · | ·
O=C1C=CC(=O)N1c1ccc(Br)cc1[N+](=O)[O-] | 79.0* | 0.948 | 70.0* | 7.8 | 0.938 | 0.92
CS(=O)(=O)N(CC(=O)Nc1ccc(Cl)cc1)c1cccc(Cl)c1 | 13.7 | 0.966 | · | · | · | ·
Cc1cc(Cn2ccnc2)c(C)c([N+](=O)[O-])c1Cn1ccnc1 | 2.3 | 1.14 | · | · | · | ·
O=C1C(=Cc2ccccc2Br)C(=O)c2ccccc21 | 74.4* | 0.914 | 51.0* | 11.4 | 0.976 | 0.966
O=C1C(=O)N(c2cccc([N+](=O)[O-])c2)C(c2ccccc2F)C1=C(O)c1ccccc1 (stereo not drawn) | 6.3 | 1.08 | · | · | · | ·
